Consider 39 compounds from PubChem BioAssay (EPA / NIEHS).

Each structure is given as a SMILES string. Results filed as inconclusive are left out. The source made the active and inactive calls. How the source made its calls: active means hit-call score of the fitted dose curve at least 0.9, where 1 is the maximum; inconclusive means response in the unintended direction; inactive means score below 0.9.

One may read the AC50 as the concentration at which the activity in the assay is half-maximal.

Sequence of Broad substrate specificity ATP-binding cassette transporter ABCG2 (Homo sapiens) (Q9UNQ0 whole entry, looked up): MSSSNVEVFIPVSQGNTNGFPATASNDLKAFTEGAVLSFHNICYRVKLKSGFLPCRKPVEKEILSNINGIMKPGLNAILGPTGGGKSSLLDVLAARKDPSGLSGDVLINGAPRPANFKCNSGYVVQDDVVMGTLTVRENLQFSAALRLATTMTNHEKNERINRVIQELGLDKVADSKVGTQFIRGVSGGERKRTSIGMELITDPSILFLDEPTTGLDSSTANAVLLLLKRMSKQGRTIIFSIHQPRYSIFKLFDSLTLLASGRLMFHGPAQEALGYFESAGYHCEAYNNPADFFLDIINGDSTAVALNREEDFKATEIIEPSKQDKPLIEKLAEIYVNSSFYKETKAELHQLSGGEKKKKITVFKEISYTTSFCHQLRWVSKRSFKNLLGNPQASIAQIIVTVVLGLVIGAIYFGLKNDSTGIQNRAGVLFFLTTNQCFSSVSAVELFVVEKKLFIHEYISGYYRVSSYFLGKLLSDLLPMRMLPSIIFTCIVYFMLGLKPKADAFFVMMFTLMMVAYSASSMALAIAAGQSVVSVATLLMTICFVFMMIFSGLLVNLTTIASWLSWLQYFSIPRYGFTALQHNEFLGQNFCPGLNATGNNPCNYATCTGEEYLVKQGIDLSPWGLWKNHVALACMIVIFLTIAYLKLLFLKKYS

Read-out in this test: Broad substrate specificity ATP-binding cassette transporter ABCG2 (Homo sapiens) (UniProt Q9UNQ0)
Kind of test: CLD_ABCG2_24hr: CellzDirect (CLD) Gene Expression Assay for ABC Transporter (ABCG2) at 24 hours (AID 2283685). The method, then:
CLD_24hr is a cell-based, multiplexed-readout assay that uses hepatocyte, a human liver primary cell, with measurements taken at 24 hours after chemical dosing in a 96-well plate.CLD_ABCG2_24hr is one of 16 assay component(s) measured or calculated from the CLD_24hr assay. It is designed to make measurements of mRNA induction, a form of inducible reporter, as detected with chemiluminescence signals by Quantitative Nuclease Protection Assay (qNPA) technology.Data from the assay component CLD_ABCG2_24hr was analyzed at the endpoint, CLD_ABCG2_24hr, in the positive analysis fitting direction relative to DMSO as the negative control and baseline of activity. Using a type of inducible reporter, gain-of-signal activity can be used to understand changes in the reporter gene as they relate to the gene ABCG2. Furthermore, this assay endpoint can be referred to as a primary readout. To generalize the intended target to other relatable targets, this assay endpoint is annotated to the transporter intended target family, where subfamily is ABC transporter.
Human hepatocyte cultures were treated daily for two consecutive days with fresh dosing solutions containing appropriate concentrations of the 320 ToxCast chemicals (chemical identities were blinded to CellzDirect and other ToxCast collaborators), vehicle control (0.2% DMSO), and positive control inducers as summarized in Table 1. Due to the large number of treatment groups and chemicals examined, the ToxCast chemicals were divided into two groups (spanning two independent cultures of hepatocytes from separate donor preparations (Hu778: ToxCast plates 1 and 2; Hu776: ToxCast plates 3 and 4). Each preparation of human hepatocyte cultures was treated with respective vehicle control, medium only control, set of six positive controls/reference chemicals for the five hepatic receptor pathways, and a subset of eight of the ToxCast chemicals (indoxacarb, pyrithiobac-sodium, norflurazon, cyhalofop-butyl, methomyl, thiram, acetochlor, and propiconazole). These replicate data, coupled with internal replicates designed within the blinded ToxCast chemical library, provided additional data to evaluate interindividual differences between hepatocyte preparations and their potential impact on chemical profiles.Cell morphology and integrity were evaluated using phase-contrast microscopy as an indicator of hepatocyte cell health (Tyson & Green, 1987). Cultures for each treatment group (i.e., media, vehicle [0.2% DMSO], positive control inducers [multiple concentrations], and the ToxCast chemicals [multiple concentrations]) were observed and cell morphology was assessed relative to vehicle control cultures at each harvest time point (0, 6, 24, or 48 h). […] Images were evaluated at the conclusion of the study to assess changes in cell integrity and account for the effects of chemical exposure on uncharacteristic changes in concentration-dependent gene expression profiles. The results from these determinations of apparent cytotoxicity were annotated (yes/no) alongside the corresponding qNPA data for reference.At the conclusion of each treatment period, hepatocyte cultures (96-well) were washed with 1 volume of HBSS, lysed by addition of 25 ul ArrayPlate lysis buffer (HTG, Tucson, AZ), and 70 ul/well of Denaturation Oil, denatured by incubation at 95C for 10 min, and frozen at approximately -70C until analysis by nuclease protection assay (qNPA) (Roberts et al., 2007). For qNPA analysis, cell lysates were thawed at 50C for approximately 30 min, qNPA probes were added, and samples were incubated at 95C for 10 min to begin the detection process by denaturing the target RNA, dissociating the duplexes and secondary structure hybridization. At the conclusion of the hybridization period, S1 nuclease reagent was added to each sample to digest all nonprotected nucleotides at 50C for 60-90 min. […]
Consider `CCOCN(C(=O)CCl)c1c(C)cccc1CC`, for which the compound was classed as inactive.

Regarding `Cc1cc(C)nc(NC(=O)NS(=O)(=O)c2ccccc2C(=O)OC2COC2)n1`, the compound was called inactive.

On to `COC(=O)c1ccccc1S(=O)(=O)NC(=O)N(C)c1nc(C)nc(OC)n1`, for which the compound was called inactive.

`CCC(C)(C)C(=O)OC1=C(c2ccc(Cl)cc2Cl)C(=O)OC12CCCCC2`: the compound was classed as inactive.

`CCOc1nc(NC)nc(NC(=O)NS(=O)(=O)c2ccccc2C(=O)OC)n1`: the result was inactive.

In the case of `CN1CSC(=S)N(C)C1`, the outcome was inactive.

As for `CC(C)(C)C(O)C(Oc1ccc(Cl)cc1)n1cncn1` (centres undefined), the result was inactive.

Consider `O=S(=O)(O)C(F)(F)C(F)(F)C(F)(F)C(F)(F)C(F)(F)C(F)(F)C(F)(F)C(F)(F)F`, for which the result was inactive.

Turning to `O=S1OCC2C(CO1)C1(Cl)C(Cl)=C(Cl)C2(Cl)C1(Cl)Cl` (centres undefined), the result was inactive.

As for `CC(C)OC(=O)Nc1cccc(Cl)c1`, the result was inactive.

Regarding `Clc1ccccc1-c1nnc(-c2ccccc2Cl)nn1`, the compound was classed as inactive.

For the compound `CCCN(CCC)c1c([N+](=O)[O-])cc(C(F)(F)F)cc1[N+](=O)[O-]`, the call was inactive.

With `O=C(O)C(F)(F)C(F)(F)C(F)(F)C(F)(F)C(F)(F)C(F)(F)C(F)(F)F`, the call was inactive.

Consider `[2H]C1([2H])[n+]2ccccc2-c2cccc[n+]2C1([2H])[2H]`, for which the compound was called inactive.

On to `C#CCN1C(=O)COc2cc(F)c(N3C(=O)C4=C(CCCC4)C3=O)cc21`, for which the compound was classed as inactive.

Consider `COP(=S)(OC)Oc1ccc([N+](=O)[O-])cc1`, for which the compound was called inactive.

In the case of `C[C@H]1[C@H](c2ccc(Cl)cc2)SC(=O)N1C(=O)NC1CCCCC1`, the compound was called inactive.

In the case of `CNC(=O)Oc1ccccc1OC(C)C`, the compound was classed as inactive.

On to `CCS(=O)(=O)c1cccnc1S(=O)(=O)NC(=O)Nc1nc(OC)cc(OC)n1`, for which the outcome was inactive.

Consider `CC[C@H](C)[C@H]1O[C@]2(C=C[C@@H]1C)C[C@@H]1C[C@@H](C/C=C(\C)[C@@H](O[C@H]3C[C@H](OC)[C@@H](O[C@H]4C[C@H](OC)[C@@H](O)[C@H](C)O4)[C@H](C)O3)[C@@H](C)/C=C/C=C3\CO[C@@H]4[C@H](O)C(C)=C[C@@H](C(=O)O1)[C@]34O)O2` (tested in a mixture with another compound), for which the AC50 was 4.64 µM (active).

In the case of `ClC1C(Cl)C(Cl)C(Cl)C(Cl)C1Cl` (centres undefined), the result was inactive.

For `CCOC1Oc2ccc(OS(C)(=O)=O)cc2C1(C)C` (centres undefined), the result was inactive.

For `CCCN(CCOc1c(Cl)cc(Cl)cc1Cl)C(=O)n1ccnc1`, the compound was called inactive.

Consider `O=C(O)COc1ccc(Cl)cc1Cl`, for which the outcome was inactive.

For the compound `O=C1c2ccccc2C(=O)N1SC(Cl)(Cl)Cl`, the outcome was inactive.

Turning to `O=[N+]([O-])c1c(Cl)c(Cl)c(Cl)c(Cl)c1Cl`, the compound was classed as inactive.

As to `CC(C)N(C(=O)COc1nnc(C(F)(F)F)s1)c1ccc(F)cc1`, the outcome was inactive.

Consider `N#CN`, for which the compound was classed as inactive.

Consider `CCN(CC)C(=O)SCc1ccc(Cl)cc1`, for which the compound was classed as inactive.

Take `CC(C)(C)C(O)/C(=C\c1ccc(Cl)cc1Cl)n1cncn1` (centres undefined): the compound was called inactive.

In the case of `N#Cc1c(Cl)c(Cl)c(Cl)c(C#N)c1Cl`, the result was inactive.

Turning to `O=C(NC(=O)c1c(F)cccc1F)Nc1ccc(OC(F)(F)C(F)OC(F)(F)F)c(Cl)c1` (centres undefined), the compound was classed as inactive.

As to `COc1cc(OC)nc(NC(=O)NS(=O)(=O)c2cc(NC=O)ccc2C(=O)N(C)C)n1`, the call was inactive.

With `COC(=O)c1ccccc1S(=O)(=O)NC(=O)Nc1nc(C)nc(OC)n1`, the outcome was inactive.

With `COc1nn(CSP(=S)(OC)OC)c(=O)s1`, the compound was called inactive.

With `O=[N+]([O-])/N=C1\NCCN1Cc1ccc(Cl)nc1`, the compound was classed as inactive.

`COP(=O)(OC)OC=C(Cl)Cl`: the outcome was inactive.

Consider `OCCOc1ccccc1`, for which the compound was called inactive.

`O=C(O)CCCOc1ccc(Cl)cc1Cl`: the compound was classed as inactive.
